Data on 33 compounds can be found in PubChem BioAssay (NCATS).

Records with an inconclusive call do not appear. For some of these results: Entries with a potency or affinity are not part of this list. Active and inactive are the calls of the source. Unless noted, the rule behind the calls is not given here.
Throughout, for efficacy: 0% is about no effect.

One experiment is described as follows: qHTS assay for cell viability of the p53RE-bla HCT-116 cell line (AID 743292; active = well fitted cell-killing curve with a large enough effect; note: % is set by controls: 0 for no effect and ±100 for the full control effect; nearly all actives have a fitted effect of over 55% in size). The settings on record: p53RE-bla HCT-116 viability, ATP luminescence, 16 h; series mostly up to 95 µM. In a few lines: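 In this qHTS counter-screen, metabolically competent p53RE-bla HCT-116 cells were counted via their ATP content. Compounds were applied for 16 h at 37 C and luciferase-coupled luminescence was measured.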
Consider `CC1(C)C(C=C(Cl)Cl)C1C(=O)OC(C#N)c1cccc(Oc2ccccc2)c1` (stereo not drawn), for which the Potency result was “inactive”.
On the same count and under the same terms, then `C[C@]12CCC(=O)C=C1CC[C@@H]1[C@@H]2CC[C@@]2(C)[C@H]1CC[C@]2(C)O`, with “inactive”.
On the same count and under the same terms, then `COP(=S)(OC)Oc1cc(Cl)c(Cl)cc1Cl`, with “inactive”.
Consider `CC(C)c1cccc(C(C)C)c1O`, for which the Potency entry was “inactive”.

The nature of the next experiment: qHTS profiling of the MIPE4 collection as inhibitors of Plasmodium falciparum (3D7) proliferation (AID 743344).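 Note: scaled between DMSO vehicle wells and 0.29 µM artemisinin as full inhibition.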 The settings on record: P. falciparum 3D7 in erythrocytes, SYBR Green DNA fluorescence, 72 h; at 28.5 µM (top of the series) unless noted. In a few lines:
(§1)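 Erythrocytes infected with P. falciparum (0.3% parasitemia, 2.5% hematocrit) incubated with compounds 72 h at 37 C, 5% CO2. Lysis with saponin/Triton buffer containing SYBR Green I, overnight at room temperature in the dark; DNA fluorescence (485/535 nm) normalised to 0.29 uM artemisinin and DMSO.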
(In general: In qHTS, concentration-response curves come from the screen itself.)
For `O=c1[nH]cnc2[nH]ncc12`, the parasite growth, % of DMSO control was found to be 105%.
In turn, `CC[N+](CC)(CC)CCOc1cccc(OCC[N+](CC)(CC)CC)c1OCC[N+](CC)(CC)CC` showed a parasite growth, % of DMSO control of 86%.
On to `CC(C)c1cccc(C(C)C)c1O`, for which the parasite growth, % of DMSO control came to 89.1%.

A short description of the next experiment: qHTS profiling of the MIPE4 collection as inhibitors of Plasmodium falciparum (DD2) proliferation (Rep 2) (AID 743346). The settings on record: P. falciparum Dd2 in erythrocytes, SYBR Green DNA, 72 h; at 28.5 µM (top of the series) unless noted. In a few lines: as §1
On to `O=c1[nH]cnc2[nH]ncc12`, for which the parasite growth, % of control (lower = inhibition) stood at 153%.
Still for that read-out and setting: then `CC[N+](CC)(CC)CCOc1cccc(OCC[N+](CC)(CC)CC)c1OCC[N+](CC)(CC)CC`, with 133%; and `CC(C)c1cccc(C(C)C)c1O`, with 85.1%.

The nature of the next experiment: qHTS profiling of the MIPE4 collection as inhibitors of Plasmodium falciparum (HB3) proliferation (AID 743347).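 Note: plate controls were DMSO vehicle wells for no effect and artemisinin wells for full effect.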 The settings on record: P. falciparum HB3 in erythrocytes, SYBR Green DNA, 72 h; at 28.5 µM (top of the series) unless noted. In a few lines: as §1
Regarding `O=c1[nH]cnc2[nH]ncc12`, the growth, % of control was 93.3%.
Still for that read-out and setting: then `CC[N+](CC)(CC)CCOc1cccc(OCC[N+](CC)(CC)CC)c1OCC[N+](CC)(CC)CC`, with 111%.
On the same count and under the same terms, then `CC(C)c1cccc(C(C)C)c1O`, with 103%.

Assay in the next experiment: not given
As to conditions: Ebola virus entry assay, green fluorescence channel.
In the case of `CN1CC[C@]23c4c5ccc(O)c4O[C@H]2[C@@H](O)CC[C@H]3[C@H]1C5`, the efficacy is 13.6% (inactive).
Still for that read-out and setting: then `c1ccc(CN2CCNCC2)cc1`, with -15.2% (inactive); and `Cc1ccc(C(C)C)cc2c(C)ccc1-2`, with 14% (inactive).
`COCCOC(=O)C1=C(C)NC(C)=C(C(=O)OC(C)C)C1c1cccc([N+](=O)[O-])c1` (stereo not drawn): the efficacy was 27.1% (inactive).
Same read-out and setting: then `CC(C)(C)NC[C@H](O)COc1nsnc1N1CCOCC1`, with 15.5% (inactive); and `O=C(Nc1ccc(Br)cc1)c1cc(Br)cc(Br)c1O`, with -20.2% (inactive); and `COc1cccc([C@@]2(O)CCCC[C@@H]2CN(C)C)c1`, with -12.5% (inactive).
On the same count and under the same terms, then `O=C(NCC(O)CO)c1c(I)c(C(=O)NCC(O)CO)c(I)c(N(CCO)C(=O)CO)c1I` (stereo not drawn), with 35.5% (inactive); and `COc1ccc2c3c1O[C@H]1[C@H](O)CC[C@H]4[C@@H](C2)N(C)CC[C@@]341`, with -11.3% (inactive); and `Cc1cc2nc3c(=O)[nH]c(=O)nc-3n(C[C@H](O)[C@H](O)[C@H](O)CO)c2cc1C`, with 67.6% (inactive).
`C[N+]1(CCF)[C@@H]2CC[C@H]1CC(OC(=O)C(O)(c1ccccc1)c1ccccc1)C2` (stereo partly drawn): the efficacy is -17.5% (inactive).
For `CCCCCCCCCC(=O)O[C@H]1CC[C@H]2[C@@H]3CCC4=CC(=O)CC[C@@H]4[C@H]3CC[C@]12C`, the efficacy is 27.8% (inactive).
On the same count and under the same terms, then `CC(C)NCC(O)c1cc(O)cc(O)c1` (stereo not drawn), with 56.8% (inactive).
The same measure, in the same setting: then `CCOP(=S)(OCC)Oc1ccc2c(C)c(Cl)c(=O)oc2c1`, with 16.9% (inactive); and `COc1cc(CCN)cc(OC)c1OC`, with 10.5% (inactive).
Same read-out and setting: then `COc1ccc(Cc2cnc(N)nc2N)cc1OC`, with -23.5% (inactive); and `Cc1cc(C(C#N)c2ccc(Cl)cc2)c(Cl)cc1NC(=O)c1cc(I)cc(I)c1O` (stereo not drawn), with -32.3% (inactive); and `CC1(C)C(C=C(Cl)Cl)C1C(=O)OC(C#N)c1cccc(Oc2ccccc2)c1` (stereo not drawn), with -14.1% (inactive).
For `O=C(CCCN1CCC2(CC1)C(=O)NCN2c1ccccc1)c1ccc(F)cc1`, the efficacy is -27.3% (inactive).
On to `C[C@]12CCC(=O)C=C1CC[C@@H]1[C@@H]2CC[C@@]2(C)[C@H]1CC[C@]2(C)O`, for which the efficacy is -23% (inactive).
The same measure, in the same setting: then `CN1Cc2cc(C(=O)N3CCC(C4CCNCC4)CC3)ccc2NC(CC(=O)O)C1=O` (stereo not drawn), with 57.9% (inactive); and `CC1(C)O[C@@H]2C[C@H]3[C@@H]4CCC5=CC(=O)C=C[C@]5(C)[C@@H]4[C@@H](O)C[C@]3(C)[C@]2(C(=O)CO)O1`, with 50.6% (inactive).
Same read-out and setting: then `CN1C(C(=O)Nc2ccccn2)=C(O)c2sccc2S1(=O)=O`, with -30.7% (inactive); and `FC1(F)C(F)(F)C(F)(F)C2(F)C(F)(F)C(F)(F)C(F)(F)C(F)(F)C2(F)C1(F)F` (stereo not drawn), with -14% (inactive); and `O=C(N/N=C/c1ccccc1O)c1ccncc1`, with 66.8% (inactive).
As to `COP(=S)(OC)Oc1cc(Cl)c(Cl)cc1Cl`, the efficacy is -14% (inactive).
Same read-out and setting: then `CC(=O)OCC(=O)[C@@]1(OC(C)=O)[C@@H](C)C[C@H]2[C@@H]3C[C@H](F)C4=CC(=O)C=C[C@]4(C)[C@@]3(F)[C@@H](O)C[C@@]21C`, with 58.7% (inactive); and `CC(=O)O[C@]1(C(C)=O)CC[C@H]2[C@@H]3C[C@H](C)C4=CC(=O)CC[C@]4(C)[C@H]3CC[C@@]21C`, with 38.2% (inactive); and `CCOc1ccccc1OCC1CNCCO1` (stereo not drawn), with 47.7% (inactive).
Still for that read-out and setting: then `CC1CCc2c(N3CCC(O)CC3)c(F)cc3c(=O)c(C(=O)O)cn1c23` (stereo not drawn), with -9.77% (inactive).
